Data on 40 compounds can be found in PubChem BioAssay (Tox21).

Inconclusive results are not listed. A number with no mark means an inactive call. The call rests on the fitted dose curve; in most records, active means well fitted cell-killing curve with a large enough effect in the repeat runs; inconclusive means weak or mixed curves, or effect the other way; inactive means no such curve, though single readings can be large or run the other way.
On the % scale 0 is the no-effect control and ±100 the full control effect.

The test can be described thus: qHTS assay to identify small molecule antagonists of the peroxisome proliferator-activated receptor gamma (PPARg) signaling pathway - cell viability counter screen (AID 743194). Further: nearly all actives have a fitted effect of over 55% in size. Conditions: PPARg-bla HEK293H viability, CellTiter-Glo luminescence, 17 h, co-treated with 50 nM rosiglitazone; series mostly up to 62.6 µM; activity change, negative = cytotoxicity: at the top concentration. An excerpt:
U.S. Tox21 Program National Center for Advancing Translational Sciences [NCATS] NIH Chemical Genomics Center [NCGC] U.S. Environmental Protection Agency [EPA] National Institutes of Environmental Health Sciences [NIEHS] National Toxicology Program [NTP] U.S. Food and Drug Administration [FDA] Tox21 Assay Overview: The peroxisome proliferator-activated receptors (PPARs) are lipid-activated transcription factors of the nuclear receptor superfamily with three distinct subtypes namely PPAR alpha, PPAR delta (also called PPAR beta) and PPAR gamma (PPARg). All these subtypes heterodimerize with Retinoid X receptor (RXR) and these heterodimers regulate transcription of various genes. PPAR-gamma receptor (glitazone receptor) is involved in the regulation of glucose and lipid metabolism. To identify the compounds that activate PPAR-gamma signaling, GeneBLAzer PPAR gamma UAS-bla HEK293H cell line (Invitrogen, Carlsbad, CA, USA) containing a beta-lactamase reporter gene under the control of an Upstream Activator Sequence (UAS) was used to screen the Tox21 compound library. The cytotoxicity of the Tox21 compound library against the PPARg-bla cell line was tested in parallel by measuring the cell viability using CellTiter-Glo assay in the same wells.
Tox21 Assay Protocol Summary: PPARg-bla cells were dispensed at 3000 cells/5uL/well in 1536-well black wall/clear bottom plates using a Multidrop Combi (Thermo Fisher Scientific, Waltham, MA) dispenser. After the assay plates were incubated at 37 C and 5% CO2 for 5 h, 23 nL of compounds dissolved in DMSO, positive controls or DMSO only was transferred to the assay plate by a Pintool station (Kalypsys, San Diego, CA), followed by addition of 1ul Rosiglitazone (50 nM, final concentration in the wells). The assay plates were incubated at 37 C for 17 h, and then 1 uL of LiveBLAzerTM B/G FRET substrate was added using a Bioraptr Flying Reagent Dispenser (FRD) workstation (Beckman Coulter, Indianapolis, IN, USA). The assay plates were incubated at room temperature for 1 h and fluorescence intensity was measured by an Envision plate reader (PerkinElmer, Shelton, CT). For cell viability readout that measures cytotoxicity, 4 ul/well of CellTiter-Glo reagent was added into the assay plates using a Flying Reagent Dispenser. After 30 min incubation at room temperature, the luminescence intensity in the plates was measured using a ViewLux plate reader (PerkinElmer).
Regarding `O=C(c1ccc(O)cc1)c1ccc(Cl)cc1`, the “activity change, negative = cytotoxicity” value was 1.53% [at 81.1 µM].
To `COc1cc2[nH]c(=O)[nH]c(=O)c2cc1OC` belongs -5.41%; to `CCCCC(CC)CNCC(CC)CCCC` (stereo not given), 23.4%; to `CC1(C)C2=CCCC(C)(C)[C@]23CC[C@H]1C3`, -4.16%.
With `CC1(C)C(=O)N(Br)C(=O)N1Cl` the figure was -6.37%.
With `CCCc1c(OCCCOc2ccc(OCC(=O)O)cc2)ccc(C(C)=O)c1O` the figure was 2.91%; with `CC(C)(C)C(=O)O`, 11.6% [at 81.1 µM]; with `CCOC(=O)C(C)Oc1ccc(Oc2nc3ccc(Cl)cc3o2)cc1` (stereo not given), 15.1%.
In the case of `CCc1nn(CCCN2CCN(c3cccc(Cl)c3)CC2)c(=O)n1CCOc1ccccc1`, the “activity change, negative = cytotoxicity” value was -6.17%.
Consider `O=C(O)c1ccccc1NCCc1ccccc1`, for which the “activity change, negative = cytotoxicity” value was 2.38%.
With `CCOC(=O)CC(=O)C(=O)OCC` the figure was 26.1%.
To `CC(=O)Oc1ccc(C(=C2CCCCC2)c2ccc(OC(C)=O)cc2)cc1` belongs -13%; to `CC(COc1ccc(C(C)(C)C)cc1)OS(=O)OCCCl` (stereo not given), 11% [at 81.1 µM]; to `O=C1NCCN1`, 1.19%.
With `Nc1c(I)cc(I)c(C(=O)N(CCC(=O)O)c2ccccc2)c1I` the figure was -0.658%.
`[O]=[Bi]`: the activity change, negative = cytotoxicity is -1.71% [at 5.95 µM].
With `CCC(C(=O)OCCOCCN(CC)CC)c1ccccc1` (stereo not given), the “activity change, negative = cytotoxicity” value was -3.51%.
With `CCC1(C)CC(=O)NC1=O` (stereo not given) the figure was 1.97%; with `CCCOC(=O)c1ccc(N)cc1`, 9.74%.
With `CCCOCCOCCO` the figure was 18.2%.
In the case of `C=CC(C)=CCC=C(C)C`, the “activity change, negative = cytotoxicity” value is -3.86%.
As to `Cn1c(=O)c2c(ncn2CC(=O)O)n(C)c1=O`, the “activity change, negative = cytotoxicity” value is 7.06%.
With `CCCC(=O)O[C@]1(C(=O)COC(=O)CC)CC[C@H]2[C@@H]3CCC4=CC(=O)CC[C@]4(C)[C@H]3[C@@H](O)C[C@@]21C` the figure was -14.9% [at 29.1 µM].
To `O=C1OCCN1/N=C/c1ccc([N+](=O)[O-])o1` belongs -5.6%; to `OCCSc1ccccc1`, 0.245%.
To `CC(=N\O)/C(C)=N/O` belongs 14%; to `CCC(=O)OC/C=C/c1ccccc1`, 13.8%.
For `CC(=O)OCC(=O)[C@H]1CC[C@H]2[C@@H]3CCC4=CC(=O)CC[C@]4(C)[C@H]3CC[C@]12C`, the “activity change, negative = cytotoxicity” value was 1.74%.
Regarding `CCNC(=O)N1CCN(CCCC(c2ccc(F)cc2)c2ccc(F)cc2)CC1`, the “activity change, negative = cytotoxicity” value is 8.62%.
To `CNC(=S)NC` belongs 0.331%.
With `CO[Si](C)(OC)OC` the figure was -5.82%; with `CCCCCCCCCCOS(=O)(=O)O`, 3.24%.
With `CC(=O)CC(c1ccc([N+](=O)[O-])cc1)c1c(O)c2ccccc2oc1=O` (stereo not given) the figure was -1.51%; with `CCc1c2c(nc3ccc(OC(=O)N4CCC(N5CCCCC5)CC4)cc13)-c1cc3c(c(=O)n1C2)COC(=O)[C@]3(O)CC`, -9.17%.
On to `COc1cc2ncnc(Nc3ccc(F)c(Cl)c3)c2cc1OCCCN1CCOCC1`, for which the “activity change, negative = cytotoxicity” value is -20.2%.
To `NC(=O)Nc1ccc(Cl)c(Cl)c1` belongs 0.415%.
To `CCCCCC=CCC=CCCCCCCCC(=O)OCC` belongs -18.8%.
To `CNC(=O)N(c1ccccc1)c1ccccc1` belongs 9.83% [at 81.1 µM].
`C[Si]1(C)O[Si](C)(C)O[Si](C)(C)O1`: the “activity change, negative = cytotoxicity” value was -2.63%.
With `Cc1cnc(C)c(C)n1` the figure was 11.7% [at 81.1 µM].
